# Experimental data reported in PubChem BioAssay AID1159580 (chemical genetic matrix, 2015).
# Among all 5,500 compounds or so, about 2,000 (36%) were called active. Inconclusive results (about 18%) are left out. The list shows a part of the results. Unmarked numbers belong to inactive results. No stated cut-off is given here; in the data, active means normalized growth mostly below about 0.91 (no sharp cut-off); inconclusive means no clear call, values can overlap the other calls; inactive means mostly above about 0.92.
# Assay: chemical genetic growth profiling, strain panel (AID 1159580);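 further: tested at 20 µM; growth read once vehicle control cultures reached saturation at 30 °C; 1 = growth at the plate median or of vehicle wells; lower values mean less growth of the strain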
# Details: S. cerevisiae deletion strains, growth OD
structure (smiles),measurement,setting,value
COc1ccc2c(c1)OC/C(=C/c1ccc(OC)c(OC)c1)C2=O,normalized growth,"locus YJR066W, strain TOR1, hits give low values",0.903
same,normalized growth,"locus YJR075W, strain HOC1, hits give low values",0.955
same,normalized growth,"locus YKL009W, strain mrt4, hits give low values",0.973
same,normalized growth,"locus YKL068W, hits give low values",1.02
same,normalized growth,"locus YKL085W, strain MDH1 (second series), hits give low values",0.98
same,normalized growth,"locus YKL085W, strain MDH1, hits give low values",0.98
same,normalized growth,"locus YKL160W, strain elf1, hits give low values",0.758 (active)
same,normalized growth,"locus YKL190W, strain CNB1, hits give low values",0.982
same,normalized growth,"locus YKR001C, strain vps1, hits give low values",0.861 (active)
same,normalized growth,"locus YKR026C, strain gcn3, hits give low values",0.984
same,normalized growth,"locus YKR091W, strain srl3, hits give low values",0.979
same,normalized growth,"locus YLL001W, strain dnm1, hits give low values",0.845 (active)
same,normalized growth,"locus YLL026W, hits give low values",0.979
same,normalized growth,"locus YLL041C, strain sdh2, hits give low values",1.01
same,normalized growth,"locus YLR027C, strain aat2, hits give low values",0.914 (active)
same,normalized growth,"locus YLR039C, strain RIC1, hits give low values",0.727
same,normalized growth,"locus YLR058C, strain SHM2, hits give low values",0.949
same,normalized growth,"locus YLR102C, strain apc9, hits give low values",0.974
same,normalized growth,"locus YLR113W, strain HOG1, hits give low values",0.933
same,normalized growth,"locus YLR221C, strain rsa3, hits give low values",0.886 (active)
same,normalized growth,"locus YLR258W, strain gsy2, hits give low values",0.915
same,normalized growth,"locus YLR262C, strain YPT6 (second series), hits give low values",0.682 (active)
same,normalized growth,"locus YLR262C, strain YPT6, hits give low values",0.805
same,normalized growth,"locus YLR268W, strain sec22, hits give low values",0.852 (active)
same,normalized growth,"locus YLR320W, strain mms22, hits give low values",0.71 (active)
same,normalized growth,"locus YLR330W, strain CHS5, hits give low values",0.838 (active)
same,normalized growth,"locus YLR342W, strain FKS1 (second series), hits give low values",0.809
same,normalized growth,"locus YLR342W, strain FKS1, hits give low values",0.92
same,normalized growth,"locus YLR357W, strain rsc2, hits give low values",0.985
same,normalized growth,"locus YLR370C, strain arc18, hits give low values",0.962
same,normalized growth,"locus YLR371W, strain rom2, hits give low values",0.951
same,normalized growth,"locus YLR384C, strain iki3, hits give low values",1
same,normalized growth,"locus YLR418C, strain cdc73, hits give low values",0.621 (active)
same,normalized growth,"locus YML016C, strain PPZ1, hits give low values",0.989
same,normalized growth,"locus YML032C, strain rad52, hits give low values",0.955
same,normalized growth,"locus YML120C, strain ndi1, hits give low values",0.979
same,normalized growth,"locus YML124C, strain tub3, hits give low values",0.982
same,normalized growth,"locus YMR058W, strain fet3, hits give low values",0.87 (active)
same,normalized growth,"locus YMR078C, strain ctf18, hits give low values",0.981
same,normalized growth,"locus YMR125W, strain sto1, hits give low values",0.966
same,normalized growth,"locus YMR129W, hits give low values",0.996
same,normalized growth,"locus YMR205C, strain PFK2, hits give low values",0.68 (active)
same,normalized growth,"locus YMR223W, strain ubp8, hits give low values",0.941
same,normalized growth,"locus YMR231W, strain pep5, hits give low values",0.984
same,normalized growth,"locus YMR307W, strain GAS1, hits give low values",0.955
same,normalized growth,"locus YNL067W, strain RPL9B, hits give low values",0.931
same,normalized growth,"locus YNL071W, strain lat1, hits give low values",0.38 (active)
same,normalized growth,"locus YNL128W, strain TEP1, hits give low values",0.96
same,normalized growth,"locus YNL183C, strain NPR1, hits give low values",0.9
same,normalized growth,"locus YNL209W, strain ssb2, hits give low values",0.967
same,normalized growth,"locus YNL233W, strain BNI4, hits give low values",0.873
same,normalized growth,"locus YNL248C, strain rpa49, hits give low values",0.935
same,normalized growth,"locus YNL250W, strain rad50, hits give low values",0.98
same,normalized growth,"locus YNL271C, strain bni1, hits give low values",0.971
same,normalized growth,"locus YNL298W, strain CLA4, hits give low values",0.93
same,normalized growth,"locus YNL307C, strain MCK1, hits give low values",0.412 (active)
same,normalized growth,"locus YNL322C, strain KRE1 (second series), hits give low values",0.98
same,normalized growth,"locus YNR049C, strain mso1, hits give low values",0.978
same,normalized growth,"locus YNR052C, strain pop2, hits give low values",0.964
same,normalized growth,"locus YOL006C, strain TOP1, hits give low values",0.724
same,normalized growth,"locus YOL012C, strain htz1",0.627
same,normalized growth,"locus YOL147C, strain pex11, hits give low values",0.956
same,normalized growth,"locus YOR001W, strain rrp6, hits give low values",0.955
same,normalized growth,"locus YOR061W, strain CKA2, hits give low values",0.979
same,normalized growth,"locus YOR069W, strain VPS5, hits give low values",1
same,normalized growth,"locus YOR070C, strain gyp1, hits give low values",0.929
same,normalized growth,"locus YOR080W, strain dia2, hits give low values",0.986
same,normalized growth,"locus YOR083W, strain WHI5, hits give low values",0.852 (active)
same,normalized growth,"locus YOR106W, strain vam3, hits give low values",0.842 (active)
same,normalized growth,"locus YOR136W, strain idh2, hits give low values",0.967
same,normalized growth,"locus YOR144C, strain elg1, hits give low values",0.976
same,normalized growth,"locus YOR184W, strain ser1, hits give low values",0.805 (active)
same,normalized growth,"locus YOR231W, strain MKK1, hits give low values",0.921
same,normalized growth,"locus YOR265W, strain rbl2, hits give low values",0.954
same,normalized growth,"locus YOR270C, strain vph1, hits give low values",0.686 (active)
same,normalized growth,"locus YOR290C, strain snf2, hits give low values",0.813 (active)
same,normalized growth,"locus YOR316C, strain cot1, hits give low values",0.967
same,normalized growth,"locus YPL051W, strain arl3, hits give low values",0.852 (active)
same,normalized growth,"locus YPL078C, strain atp4, hits give low values",0.793 (active)
same,normalized growth,"locus YPL106C, strain sse1, hits give low values",0.841 (active)
same,normalized growth,"locus YPL240C, strain hsp82, hits give low values",0.87 (active)
same,normalized growth,"locus YPL241C, strain CIN2, hits give low values",0.994
same,normalized growth,"locus YPL256C, strain CLN2, hits give low values",0.972
same,normalized growth,"locus YPR119W, strain clb2, hits give low values",0.994
same,normalized growth,"locus YPR141C, strain kar3, hits give low values",0.996
same,normalized growth,"locus YPR163C, strain tif3, hits give low values",0.726 (active)
same,normalized growth,"locus YPR167C, strain met16, hits give low values",0.952
same,normalized growth,"strain wtn01, hits give low values",0.936
